Experiment [1] can be described thus: rapamycin-like changes in RPL19A-GFP expression – cell-based, S. cerevisiae, multiplex flow cytometry, primary screen (AID 1862; in the data active = percent of DMSO control GFP below about 86%;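 also: lower values mimic rapamycin by blocking the RPL19A rise seen in DMSO cells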). Conditions: S. cerevisiae RPL19A-GFP strain, flow cytometry fluorescence, 3 h; at 10 µM; stronger effect = lower value. (In general: Flow cytometry measures light scatter and fluorescence of single cells or particles in a stream.)
Experiment [2] is described as follows: TOR pathway GLN3 branch reporter MEP2-GFP changes – S. cerevisiae, multiplex flow cytometry, primary screen (AID 1867;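 active = GFP response, as percent of the DMSO control, above the screen-wide mean plus 3 SD, about 139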;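 also: median GFP channel fluorescence of barcode-gated MEP2-GFP cells measured by flow cytometry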). The note with it: S. cerevisiae MEP2-GFP strain, 3 h, at 10 µM, stronger effect = higher value, 100% means same as DMSO wells.
Experiment [3] can be described thus: TOR pathway RTG branch CIT2 reporter changes – S. cerevisiae, GFP fusion, multiplex flow cytometry, primary screen (AID 1870;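 active = percent response above a set limit, the screen-wide mean plus 3 SD, cut at about 130% in these data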;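 also: barcoded CIT2-GFP strain pooled with four other GFP strains with rapamycin as positive control; median GFP fluorescence per well over plate mean of DMSO wells so 100% = DMSO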). Conditions: S. cerevisiae CIT2-GFP expression, 3 h, at 10 µM, stronger effect = higher value.
Experiment [4] in a line: TOR pathway LAP4-GFP level changes – S. cerevisiae, multiplex flow cytometry, primary screen (AID 1873;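 active = GFP signal, as percent of the solvent control, above the screen mean plus 3 SD, about 149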). Conditions: S. cerevisiae LAP4-GFP expression, 3 h, at 10 µM, stronger effect = higher value.
Experiment [5] in a line: yeast AGP1-GFP level changes, GLN3 branch – cell-based, multiplex flow cytometry, S. cerevisiae, primary screen (AID 1887;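 active = GFP signal above the screen-wide mean plus 3 SD, that is over about 124.5% of the solvent control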;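 also: AGP1-GFP fusion strain of S. cerevisiae within a five-strain barcoded multiplex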). The note with it: 3 h, at 10 µM, stronger effect = higher value.
Experiment [6] in a line: reduced mouse 2C T cell binding to pMHC/ICAM-1 vesicles – MLPCN validation set, flow cytometry, LFA-1/ICAM-1 modulator project, pilot screen (AID 2523).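 As to vesicle binding response: mean PE anti-B7-1 fluorescence of CD8+ cells relative to row control; 100% = QL9-loaded vesicles with DMSO vehicle in the same plate row.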 Conditions: 2C mouse CD8+ T cells, at 7 µM, stronger effect = lower value; double positive events: measured here: CD8+/vesicle+ event percentage.
The target of experiment [7] is Integrin beta-1 (Homo sapiens) + Integrin alpha-4 (Homo sapiens) (UniProt P13612+P05556). Nature of the experiment: alpha4beta1 integrin LIBS antibody binding reduction – U937 cells, HUTS-21 mAb, flow cytometry, validation set, VLA-4 allosteric modulator project, pilot screen (AID 2674;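 active = inhibition above 50%, about 3 SD of the validation set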;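 also: antibody binding induced by the VLA-4 ligand LDV present at three times its Kd; 0% = LDV ligand with antibody and no compound and 100% = antibody without LDV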). The note with it: HUTS-21 LIBS mAb binding, at 6.7 µM, stronger effect = higher value, binding induced by LDV ligand.
Chain of Integrin beta-1 (Homo sapiens) + Integrin alpha-4 (Homo sapiens) (P05556 whole entry, looked up): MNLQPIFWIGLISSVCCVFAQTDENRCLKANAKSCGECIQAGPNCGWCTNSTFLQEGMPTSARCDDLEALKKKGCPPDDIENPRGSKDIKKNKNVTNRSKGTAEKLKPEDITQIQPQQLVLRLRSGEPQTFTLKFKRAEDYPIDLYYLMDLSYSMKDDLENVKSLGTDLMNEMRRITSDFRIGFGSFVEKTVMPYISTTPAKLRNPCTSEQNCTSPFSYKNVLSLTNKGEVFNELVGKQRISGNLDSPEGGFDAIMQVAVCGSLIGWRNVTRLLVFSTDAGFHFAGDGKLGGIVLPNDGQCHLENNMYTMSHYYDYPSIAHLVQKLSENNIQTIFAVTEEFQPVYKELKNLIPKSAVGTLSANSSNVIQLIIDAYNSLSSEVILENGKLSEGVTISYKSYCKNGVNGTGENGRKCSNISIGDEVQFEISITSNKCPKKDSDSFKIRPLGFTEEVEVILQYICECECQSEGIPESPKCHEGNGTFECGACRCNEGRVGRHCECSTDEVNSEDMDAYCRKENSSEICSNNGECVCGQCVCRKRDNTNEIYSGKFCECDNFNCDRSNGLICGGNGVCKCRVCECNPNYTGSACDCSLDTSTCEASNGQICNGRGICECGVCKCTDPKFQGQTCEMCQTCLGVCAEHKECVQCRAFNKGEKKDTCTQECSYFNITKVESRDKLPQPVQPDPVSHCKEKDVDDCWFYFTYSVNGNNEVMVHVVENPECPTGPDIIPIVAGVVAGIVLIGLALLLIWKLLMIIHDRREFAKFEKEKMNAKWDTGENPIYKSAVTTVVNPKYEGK
Chain of Integrin beta-1 (Homo sapiens) + Integrin alpha-4 (Homo sapiens) (P13612 whole entry, looked up): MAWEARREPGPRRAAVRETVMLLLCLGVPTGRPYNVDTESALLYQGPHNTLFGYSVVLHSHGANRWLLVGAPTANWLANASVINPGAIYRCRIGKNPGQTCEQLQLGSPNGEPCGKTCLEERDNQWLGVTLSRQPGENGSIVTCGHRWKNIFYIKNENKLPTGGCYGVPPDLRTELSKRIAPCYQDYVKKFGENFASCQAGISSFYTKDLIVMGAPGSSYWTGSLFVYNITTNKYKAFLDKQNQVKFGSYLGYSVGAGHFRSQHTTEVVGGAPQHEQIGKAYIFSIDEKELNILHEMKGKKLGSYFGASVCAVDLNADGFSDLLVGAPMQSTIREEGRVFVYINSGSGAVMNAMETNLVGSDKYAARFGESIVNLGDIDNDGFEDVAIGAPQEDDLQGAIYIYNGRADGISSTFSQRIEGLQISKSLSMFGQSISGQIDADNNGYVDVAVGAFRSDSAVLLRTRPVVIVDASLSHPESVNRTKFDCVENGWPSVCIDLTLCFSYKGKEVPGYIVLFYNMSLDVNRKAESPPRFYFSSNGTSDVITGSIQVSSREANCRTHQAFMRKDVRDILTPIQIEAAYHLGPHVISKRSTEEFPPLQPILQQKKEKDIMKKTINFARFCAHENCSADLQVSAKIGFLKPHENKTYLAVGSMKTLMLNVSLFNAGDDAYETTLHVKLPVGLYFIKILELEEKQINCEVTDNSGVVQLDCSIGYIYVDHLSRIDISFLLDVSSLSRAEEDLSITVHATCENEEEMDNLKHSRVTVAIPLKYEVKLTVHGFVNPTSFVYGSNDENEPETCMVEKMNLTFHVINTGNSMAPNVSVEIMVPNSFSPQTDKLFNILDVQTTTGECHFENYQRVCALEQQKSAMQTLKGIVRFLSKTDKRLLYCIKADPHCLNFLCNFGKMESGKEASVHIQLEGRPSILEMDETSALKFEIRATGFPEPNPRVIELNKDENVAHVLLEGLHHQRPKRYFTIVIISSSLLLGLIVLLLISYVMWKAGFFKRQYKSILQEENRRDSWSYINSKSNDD

The nature of experiment [8]: calorie-restriction mimetic ROS inhibitors, yeast – validation compound set, pilot screen (AID 2706;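 active = superoxide response below 65% of plate, a cut near 3 SD across the whole screen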;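 also: yeast exposed to compound for one week at 30 degrees C before staining; 100% = mean of all compound wells on the same plate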). The note with it: S. cerevisiae aging, superoxide DHE fluorescence; at 10 µM; stronger effect = lower value.
The target of experiment [9] is Beta-adrenergic receptor kinase 1 (Homo sapiens) (UniProt P25098). The experiment is described as follows: GRK2 binders displacing RNA aptamer, biochemical, validation, human GRK2, bead flow cytometry (AID 488806;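 active = aptamer binding inhibition above 30%, about 3 SD of noise from non-fluorescent compounds; inactive = inhibition at or below 30%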). The note with it: bead-bound GRK2, FAM-aptamer displacement, at 10 µM, stronger effect = higher value.
Chain of Beta-adrenergic receptor kinase 1 (Homo sapiens) (P25098 whole entry, looked up): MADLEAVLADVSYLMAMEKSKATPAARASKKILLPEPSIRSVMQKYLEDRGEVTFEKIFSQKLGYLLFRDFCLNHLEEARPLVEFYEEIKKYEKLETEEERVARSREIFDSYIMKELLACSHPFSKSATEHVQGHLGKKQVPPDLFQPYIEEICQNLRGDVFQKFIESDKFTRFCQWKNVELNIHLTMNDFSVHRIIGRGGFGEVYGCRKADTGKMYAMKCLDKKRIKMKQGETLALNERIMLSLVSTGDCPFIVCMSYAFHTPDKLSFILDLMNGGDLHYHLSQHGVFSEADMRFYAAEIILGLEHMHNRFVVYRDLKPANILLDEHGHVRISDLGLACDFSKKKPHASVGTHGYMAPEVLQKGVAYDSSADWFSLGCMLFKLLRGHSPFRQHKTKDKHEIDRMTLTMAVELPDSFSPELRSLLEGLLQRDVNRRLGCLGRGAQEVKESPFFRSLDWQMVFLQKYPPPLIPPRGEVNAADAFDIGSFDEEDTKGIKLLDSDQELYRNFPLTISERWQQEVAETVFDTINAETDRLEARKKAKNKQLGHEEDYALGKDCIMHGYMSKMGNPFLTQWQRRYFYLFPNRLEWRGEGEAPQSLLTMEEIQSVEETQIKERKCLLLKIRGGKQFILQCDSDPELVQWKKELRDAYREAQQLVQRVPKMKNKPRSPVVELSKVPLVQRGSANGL
In experiment [10] the target is Beta-2 adrenergic receptor (Homo sapiens) (UniProt P07550). The experiment is described as follows: agonist-induced loss of surface beta2AR – cell-based, FAP fluorogen, flow cytometry, validation set, pilot screen (AID 504459;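 active = percent response above 42, roughly 3 SD of non-fluorescent test compounds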;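 also: agonist-driven loss of surface beta2AR via internalization measured by FAP dye flow cytometry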). Conditions: Am2.2-beta2AR cells, at 10 µM, stronger effect = higher value.
Chain of Beta-2 adrenergic receptor (Homo sapiens) (P07550 whole entry, looked up): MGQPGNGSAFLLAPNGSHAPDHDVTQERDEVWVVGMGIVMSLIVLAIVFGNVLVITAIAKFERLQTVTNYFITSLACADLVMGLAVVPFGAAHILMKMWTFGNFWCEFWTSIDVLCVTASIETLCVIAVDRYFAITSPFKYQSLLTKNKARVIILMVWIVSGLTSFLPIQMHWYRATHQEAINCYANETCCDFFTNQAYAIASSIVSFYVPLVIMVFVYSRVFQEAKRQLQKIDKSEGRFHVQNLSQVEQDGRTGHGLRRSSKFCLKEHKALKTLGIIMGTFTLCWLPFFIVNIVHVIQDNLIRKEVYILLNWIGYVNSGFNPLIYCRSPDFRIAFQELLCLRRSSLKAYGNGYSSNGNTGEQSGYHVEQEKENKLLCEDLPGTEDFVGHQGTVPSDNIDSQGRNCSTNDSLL
In experiment [11] the target is AP-2 complex subunit beta (Homo sapiens) (UniProt P63010). The experiment is described as follows: beta-arrestin/AP2 interaction blockers – biochemical, validation set, GST-AP2 beads, flow cytometry, pilot screen (AID 504541;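 active = inhibition above 54%, about 3 SD of non-fluorescent compounds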;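 also: AP2 carries R879A mutation and is captured from E. coli lysate; bead-bound FITC arrestin peptide fluorescence measuring arrestin peptide binding to AP2; 0% = DMSO wells and 100% = excess unlabeled arrestin peptide control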). Conditions: FITC arrestin peptide, at 10 µM, stronger effect = higher value, AP2 beta2 appendage fragment, R879A mutant.
Chain of AP-2 complex subunit beta (Homo sapiens) (P63010 whole entry, looked up, the tested form may be a part, one chain of several): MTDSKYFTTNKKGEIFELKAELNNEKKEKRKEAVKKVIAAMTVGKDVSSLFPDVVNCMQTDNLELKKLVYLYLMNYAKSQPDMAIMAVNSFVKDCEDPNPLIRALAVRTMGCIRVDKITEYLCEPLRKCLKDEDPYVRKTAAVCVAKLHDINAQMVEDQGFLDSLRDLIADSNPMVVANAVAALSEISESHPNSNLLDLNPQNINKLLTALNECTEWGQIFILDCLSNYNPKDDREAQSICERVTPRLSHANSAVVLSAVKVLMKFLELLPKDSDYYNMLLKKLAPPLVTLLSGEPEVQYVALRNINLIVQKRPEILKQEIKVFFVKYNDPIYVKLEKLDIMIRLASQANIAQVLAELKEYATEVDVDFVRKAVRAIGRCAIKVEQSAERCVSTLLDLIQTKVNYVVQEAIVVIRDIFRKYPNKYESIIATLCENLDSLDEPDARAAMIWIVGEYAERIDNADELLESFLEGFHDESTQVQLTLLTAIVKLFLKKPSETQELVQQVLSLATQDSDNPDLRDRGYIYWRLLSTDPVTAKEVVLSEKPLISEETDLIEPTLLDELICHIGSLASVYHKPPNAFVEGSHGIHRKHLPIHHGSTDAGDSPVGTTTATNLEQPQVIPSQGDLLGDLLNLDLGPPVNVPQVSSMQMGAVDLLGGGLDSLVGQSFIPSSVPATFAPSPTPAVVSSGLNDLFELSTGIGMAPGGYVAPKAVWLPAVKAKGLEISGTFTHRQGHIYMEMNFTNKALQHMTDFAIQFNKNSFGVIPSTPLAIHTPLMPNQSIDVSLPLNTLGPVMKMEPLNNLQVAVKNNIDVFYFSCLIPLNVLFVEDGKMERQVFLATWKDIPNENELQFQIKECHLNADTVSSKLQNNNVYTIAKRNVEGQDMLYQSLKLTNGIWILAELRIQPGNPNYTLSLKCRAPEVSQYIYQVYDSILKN
Experiment [12] is described as follows: cytosolic pH regulators acting via V-ATPase – S. cerevisiae, pHLuorin, HTS validation (AID 504600; in the data active = response above about 15%;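 also: plate controls were DMSO for no effect and reference compound for full effect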). The note with it: V-ATPase proton transport, at 10 µM, stronger effect = higher value.
The subject of experiment [13] is anti-desmoglein-3 scFv antibody binding to human DSG3. The experiment is described as follows: blockers of pathogenic pemphigus antibody–desmoglein-3 binding – biochemical, validation compound set, bead-based, flow cytometry, pilot screen (AID 588368;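 active = binding below the plate cutoff, the plate median minus 3 SD, with a reading above zero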;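 also: signal is the median channel fluorescence of bead-bound GFP antibody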). The note with it: Protein G beads, DSG3-Fc, scFv-GFP binding, at 10 µM, stronger effect = lower value.
Experiment [14] in a line: Nile Red efflux blockade in pump-expressing yeast – validation compound set, multiplex, phenotypic, pilot screen (AID 588506;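 active = efflux inhibition above 0.42, the validation set average plus 4 SD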;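 also: Nile Red retained in cells so higher fluorescence means more efflux inhibition; 0 = negative control wells and 1 = enniatin B 25 µM full block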). Conditions: S. cerevisiae pump-expressing triplex, Nile Red efflux flow cytometry; at 10 µM; stronger effect = higher value; the pumps come from Candida albicans.
In experiment [15] the target is ATP-binding cassette sub-family B member 6 (Homo sapiens) (UniProt Q9NP58). Nature of the experiment: blockers of ABCB6-driven porphyrin uptake – K562-ABCB6 cells, flow cytometry, validation set, pilot screen (AID 588550;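 active = inhibition above the screen-wide mean plus 3 SD, about 51%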;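 also: 0% = DMSO wells and 100% = benzethonium chloride 70 µM positive control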). The note with it: K562-ABCB6 porphyrin accumulation, 1 h, at 10 µM, stronger effect = higher value.
Chain of ATP-binding cassette sub-family B member 6 (Homo sapiens) (Q9NP58 whole entry, looked up): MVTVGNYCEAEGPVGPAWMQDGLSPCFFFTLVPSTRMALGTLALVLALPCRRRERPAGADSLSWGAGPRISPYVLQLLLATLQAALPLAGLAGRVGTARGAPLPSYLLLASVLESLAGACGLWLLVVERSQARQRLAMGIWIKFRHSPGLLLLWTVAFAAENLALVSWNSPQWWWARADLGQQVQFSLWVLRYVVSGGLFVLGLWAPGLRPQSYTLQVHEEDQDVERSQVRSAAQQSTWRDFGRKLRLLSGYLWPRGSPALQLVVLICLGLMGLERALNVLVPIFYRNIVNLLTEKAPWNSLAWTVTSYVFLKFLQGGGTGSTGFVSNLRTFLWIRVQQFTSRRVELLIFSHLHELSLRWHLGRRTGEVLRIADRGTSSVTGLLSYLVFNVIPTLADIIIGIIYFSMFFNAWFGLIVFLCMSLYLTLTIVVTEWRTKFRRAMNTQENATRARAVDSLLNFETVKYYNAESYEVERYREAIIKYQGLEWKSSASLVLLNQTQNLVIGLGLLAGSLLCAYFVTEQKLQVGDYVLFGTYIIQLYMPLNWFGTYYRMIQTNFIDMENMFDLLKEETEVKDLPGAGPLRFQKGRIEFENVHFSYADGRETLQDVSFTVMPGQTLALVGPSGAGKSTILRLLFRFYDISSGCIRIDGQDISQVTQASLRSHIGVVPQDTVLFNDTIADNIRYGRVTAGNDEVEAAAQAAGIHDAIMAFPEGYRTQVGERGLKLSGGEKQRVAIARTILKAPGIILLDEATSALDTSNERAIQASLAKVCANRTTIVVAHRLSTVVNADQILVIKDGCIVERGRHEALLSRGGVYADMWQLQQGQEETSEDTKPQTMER
The nature of experiment [16]: AML differentiation inducers, ER-HoxA9 marrow cells – cell-based, GFP/MAC1 double positive, flow cytometry, validation set, primary screen (AID 588685;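 active = differentiation response of at least 50%, scaled between solvent and reference control, from cells with both markers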;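 also: compound exposure lasts four days before antibody staining and flow analysis; 0% = DMSO wells and 100% = 5 µM fulvestrant positive control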). The note with it: stronger effect = higher value, normalized: vehicle 0, fulvestrant 100.

SMILES strings stand for the structures. Results filed as inconclusive are left out. Active and inactive are the calls of the source.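 The calls were made as follows, unless noted: active = response below a set limit, under 55% cells CD8-positive and vesicle-bound, and CD8 cells' 90th-percentile brightness under 279; inactive = the rest.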

Turning to `O=C(c1ccc(Cl)cc1)C1CCCN(C(=O)/C=C/c2ccccn2)C1` (stereo not given), the percent of DMSO control GFP in experiment [1] was 92.4% (inactive). Moreover, the GFP response vs DMSO in [2] was 102% (inactive); in experiment [4], 137% (inactive). Moreover, in [3], the percent response of DMSO control is 97.7% (inactive). Also, in [5], the GFP response, % of DMSO is 115% (inactive). Besides, the double positive events in [6] is 57.5%. Besides, in experiment [6], the vesicle binding response is 280% (inactive). The inhibition in experiment [7] was -1.12% (inactive); in experiment [11], -19.4% (inactive); in experiment [15] it was -2% (inactive). For the same compound, in [8], the superoxide response (% of plate) is 91.6% (inactive). Besides, in experiment [9], the aptamer binding inhibition was -3% (inactive). Also, the response in [10] is -44.8% (inactive); in experiment [12], 2.11% (inactive). Moreover, the binding (% of control) in [13] is 106% (inactive). The efflux inhibition (fraction of control) in experiment [14] was 0 (inactive). The differentiation response in experiment [16] was -1.05% (inactive).
Regarding `CCCNC(C)C(=O)Nc1ccccc1C` (stereo not given), the percent of DMSO control GFP in experiment [1] was 100% (inactive). Also, the GFP response vs DMSO was 101% (inactive) in experiment [2] and 92.6% (inactive) in experiment [4]. In addition, the percent response of DMSO control in experiment [3] was 101% (inactive). Besides, the GFP response, % of DMSO in experiment [5] was 103% (inactive). The compound also had a double positive events in [6] of 60.4%. For the same compound, the vesicle binding response in experiment [6] was 130% (inactive). Also, the inhibition is -15.8% (inactive) in experiment [7], -0.33% (inactive) in experiment [11] and -3% (inactive) in [15]. The superoxide response (% of plate) in experiment [8] was 96.4% (inactive). Besides, in experiment [9], the aptamer binding inhibition is 2% (inactive). Also, the response in [10] is 2.61% (inactive); in experiment [12], 4.59% (inactive). The binding (% of control) in experiment [13] is 102% (inactive). The efflux inhibition (fraction of control) in [14] was -0.16 (inactive). The differentiation response in experiment [16] was -7.5% (inactive).
Regarding `CC(C)C12CN3CC(C(C)C)(CN(C1)C3c1ccccc1)C2O` (stereo not given), in experiment [1], the percent of DMSO control GFP is 98.9% (inactive). Moreover, the GFP response vs DMSO in [2] and in experiment [4] was 101% (inactive) in each case. In [3], the percent response of DMSO control is 101% (inactive). Moreover, the GFP response, % of DMSO in experiment [5] is 109% (inactive). In experiment [6], this compound displayed a double positive events of 63.9%. For the same compound, the vesicle binding response in [6] was 110% (inactive). The inhibition in [7] was 14.2% (inactive); in experiment [11], 8.13% (inactive); in experiment [15], 6% (inactive). Moreover, the superoxide response (% of plate) in experiment [8] is 99.3% (inactive). In addition, the aptamer binding inhibition in experiment [9] was 6% (inactive). In addition, the response in [10] was -12.3% (inactive); in experiment [12], -11% (inactive). Moreover, in experiment [13], the binding (% of control) was 104% (inactive). Moreover, in experiment [14], the efflux inhibition (fraction of control) is -0.09 (inactive). Besides, in [16], the differentiation response was -0.06% (inactive).
On to `CN(C)CCOC(c1ccccc1)c1ccccc1` (tested in a mixture with another compound), for which, in experiment [1], the percent of DMSO control GFP was 103% (inactive). The figures for the GFP response vs DMSO in [2] and in [4] were 99.3% (inactive) and 91.4% (inactive), respectively. The percent response of DMSO control in [3] is 98.9% (inactive). For the same compound, the GFP response, % of DMSO in [5] was 96.4% (inactive). The same compound gave a double positive events in experiment [6] of 58.3%. The vesicle binding response in experiment [6] is 138% (inactive). Besides, the figures for the inhibition in experiment [7], in experiment [11] and in experiment [15] were 13% (inactive), -10.1% (inactive) and 2% (inactive), respectively. For the same compound, the superoxide response (% of plate) in experiment [8] was 91.9% (inactive). Moreover, in experiment [9], the aptamer binding inhibition is 3% (inactive). In addition, the response was -5.43% (inactive) in [10] and -1% (inactive) in experiment [12]. Further, the binding (% of control) in experiment [13] was 93.3% (inactive). In addition, the efflux inhibition (fraction of control) in [14] was 0.27 (inactive). Besides, in experiment [16], the differentiation response is 5.13% (inactive).
For `Cc1ccc(C2=NOC(=O)/C2=C\C=C\c2ccccc2)cc1`, the percent of DMSO control GFP in experiment [1] is 107% (inactive). For the same compound, the GFP response vs DMSO in experiment [2] was 101% (inactive); in [4], 139% (inactive). Further, in experiment [3], the percent response of DMSO control was 108% (inactive). In [5], the GFP response, % of DMSO is 73.5% (inactive). Moreover, the double positive events in experiment [6] came to 69.9%. Moreover, the vesicle binding response in experiment [6] is 167% (inactive). The inhibition was 33.8% (inactive) in experiment [7], 13% (inactive) in experiment [11] and -16% (inactive) in experiment [15]. In addition, in experiment [8], the superoxide response (% of plate) was 113% (inactive). In addition, the aptamer binding inhibition in experiment [9] is -4% (inactive). The figures for the response in [10] and in experiment [12] were 34% (inactive) and -2.56% (inactive), respectively. Moreover, in experiment [13], the binding (% of control) is 105% (inactive). In addition, the efflux inhibition (fraction of control) in [14] is -0.17 (inactive). Besides, the differentiation response in [16] was -4.57% (inactive).

Broadly, the inhibition is the relative decrease from the control value, in per cent.

For the origin of these results see PubChem BioAssay.
